Measurements reported in the supplement of paper PMC11732987, “Enantioselective OTUD7B fragment discovery through chemoproteomics screening and high-throughput optimisation” (Communications Chemistry, 2025).

Experiments:
Assay in all cases: log2 ratio of Biotin-Ahx-Ub-VS probe labelling (fragment/DMSO); higher = less target engagement (more negative = stronger competition), active = hit call of the paper (q ≤ 0.05, log2 ratio ≤ -1)
Details in all cases: compound concentration: 200 uM; treatment time: 3 h
[1] = target: T1, ALG13 (UniProt Q9NP73)
T1 sequence (whole entry): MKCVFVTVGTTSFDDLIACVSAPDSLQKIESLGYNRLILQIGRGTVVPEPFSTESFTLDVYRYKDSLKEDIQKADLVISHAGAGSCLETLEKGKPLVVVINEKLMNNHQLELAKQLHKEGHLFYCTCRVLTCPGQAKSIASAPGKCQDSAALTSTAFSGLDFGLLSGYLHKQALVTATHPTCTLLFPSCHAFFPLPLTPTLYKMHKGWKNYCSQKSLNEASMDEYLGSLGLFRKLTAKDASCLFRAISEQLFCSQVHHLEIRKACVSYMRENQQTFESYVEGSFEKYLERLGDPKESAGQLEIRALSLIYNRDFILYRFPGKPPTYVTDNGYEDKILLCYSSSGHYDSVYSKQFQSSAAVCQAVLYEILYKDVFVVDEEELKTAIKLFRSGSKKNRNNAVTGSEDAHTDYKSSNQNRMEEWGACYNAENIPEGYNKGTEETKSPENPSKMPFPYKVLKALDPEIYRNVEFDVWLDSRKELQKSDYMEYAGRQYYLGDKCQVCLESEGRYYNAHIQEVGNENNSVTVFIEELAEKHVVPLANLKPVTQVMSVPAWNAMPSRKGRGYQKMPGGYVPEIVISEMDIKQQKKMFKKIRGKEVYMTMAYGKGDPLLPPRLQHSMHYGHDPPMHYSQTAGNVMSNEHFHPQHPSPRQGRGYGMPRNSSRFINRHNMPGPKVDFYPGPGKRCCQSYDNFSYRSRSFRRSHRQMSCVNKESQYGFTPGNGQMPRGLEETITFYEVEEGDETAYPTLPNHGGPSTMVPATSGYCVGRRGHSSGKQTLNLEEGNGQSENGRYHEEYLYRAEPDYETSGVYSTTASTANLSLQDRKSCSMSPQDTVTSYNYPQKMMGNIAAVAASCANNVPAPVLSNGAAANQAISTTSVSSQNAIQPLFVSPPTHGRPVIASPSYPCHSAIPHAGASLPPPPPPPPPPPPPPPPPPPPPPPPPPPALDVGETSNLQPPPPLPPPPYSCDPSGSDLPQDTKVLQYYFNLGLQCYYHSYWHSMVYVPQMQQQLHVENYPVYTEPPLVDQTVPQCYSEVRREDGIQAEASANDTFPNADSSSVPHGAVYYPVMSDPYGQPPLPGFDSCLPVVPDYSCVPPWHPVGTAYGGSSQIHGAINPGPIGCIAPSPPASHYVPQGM
Outline: (§1)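 Average log2 ratios of fragment over vehicle were obtained by unpaired t-test from global-median-normalised Spectronaut label-free quantities. Proteins with ≥2 unique peptides were included. HEK293T lysate (495 µg per sample) was treated in triplicate with fragment at 200 µM or vehicle for 3 h, then with Biotin-Ahx-Ub-VS at 0.5 µM final for 1 h, and labelled DUBs were NeutrAvidin-enriched and run by diaPASEF LC-MS/MS.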

[2] = target: ATXN3 (UniProt P54252)
Outline: as §1

[3] = target: T2, BAP1 (UniProt Q92560)
T2 sequence (whole entry): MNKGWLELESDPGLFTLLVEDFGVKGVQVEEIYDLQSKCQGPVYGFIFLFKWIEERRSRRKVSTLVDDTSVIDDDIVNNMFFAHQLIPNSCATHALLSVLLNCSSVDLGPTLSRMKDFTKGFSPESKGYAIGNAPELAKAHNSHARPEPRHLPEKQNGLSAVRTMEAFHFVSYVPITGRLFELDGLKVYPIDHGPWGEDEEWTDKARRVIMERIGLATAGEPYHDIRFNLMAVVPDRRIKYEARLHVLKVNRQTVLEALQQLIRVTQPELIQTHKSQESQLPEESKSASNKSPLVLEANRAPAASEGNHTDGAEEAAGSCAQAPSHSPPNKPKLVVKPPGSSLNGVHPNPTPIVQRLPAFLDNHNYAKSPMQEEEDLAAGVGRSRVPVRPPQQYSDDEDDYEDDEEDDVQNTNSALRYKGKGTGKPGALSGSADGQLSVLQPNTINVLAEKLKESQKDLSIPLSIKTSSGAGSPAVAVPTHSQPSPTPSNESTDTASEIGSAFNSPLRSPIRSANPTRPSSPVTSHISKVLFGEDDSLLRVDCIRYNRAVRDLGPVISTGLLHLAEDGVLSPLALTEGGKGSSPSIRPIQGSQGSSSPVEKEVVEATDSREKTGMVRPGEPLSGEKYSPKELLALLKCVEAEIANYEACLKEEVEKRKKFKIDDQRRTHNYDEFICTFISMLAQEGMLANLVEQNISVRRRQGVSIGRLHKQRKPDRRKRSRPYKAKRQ
Outline: as §1

[4] = target: EIF3F (UniProt O00303)
Outline: as §1

[5] = target: EIF3H (UniProt O15372)
Outline: as §1

[6] = target: T3, FAM105A (UniProt Q9NUU6)
T3 sequence (whole entry): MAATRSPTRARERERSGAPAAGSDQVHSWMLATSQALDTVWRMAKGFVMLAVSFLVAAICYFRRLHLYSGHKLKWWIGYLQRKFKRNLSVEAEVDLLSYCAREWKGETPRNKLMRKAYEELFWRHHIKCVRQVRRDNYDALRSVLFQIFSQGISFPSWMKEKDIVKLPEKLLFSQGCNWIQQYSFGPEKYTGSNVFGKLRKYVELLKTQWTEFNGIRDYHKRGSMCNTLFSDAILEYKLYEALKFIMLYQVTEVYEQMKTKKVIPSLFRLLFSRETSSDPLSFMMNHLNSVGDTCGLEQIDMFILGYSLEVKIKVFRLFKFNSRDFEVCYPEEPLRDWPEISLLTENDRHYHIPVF
Outline: as §1

[7] = target: OTUB1 (UniProt Q96FW1)
Outline: as §1

[8] = target: T4, OTUD4 (UniProt Q01804)
T4 sequence (whole entry): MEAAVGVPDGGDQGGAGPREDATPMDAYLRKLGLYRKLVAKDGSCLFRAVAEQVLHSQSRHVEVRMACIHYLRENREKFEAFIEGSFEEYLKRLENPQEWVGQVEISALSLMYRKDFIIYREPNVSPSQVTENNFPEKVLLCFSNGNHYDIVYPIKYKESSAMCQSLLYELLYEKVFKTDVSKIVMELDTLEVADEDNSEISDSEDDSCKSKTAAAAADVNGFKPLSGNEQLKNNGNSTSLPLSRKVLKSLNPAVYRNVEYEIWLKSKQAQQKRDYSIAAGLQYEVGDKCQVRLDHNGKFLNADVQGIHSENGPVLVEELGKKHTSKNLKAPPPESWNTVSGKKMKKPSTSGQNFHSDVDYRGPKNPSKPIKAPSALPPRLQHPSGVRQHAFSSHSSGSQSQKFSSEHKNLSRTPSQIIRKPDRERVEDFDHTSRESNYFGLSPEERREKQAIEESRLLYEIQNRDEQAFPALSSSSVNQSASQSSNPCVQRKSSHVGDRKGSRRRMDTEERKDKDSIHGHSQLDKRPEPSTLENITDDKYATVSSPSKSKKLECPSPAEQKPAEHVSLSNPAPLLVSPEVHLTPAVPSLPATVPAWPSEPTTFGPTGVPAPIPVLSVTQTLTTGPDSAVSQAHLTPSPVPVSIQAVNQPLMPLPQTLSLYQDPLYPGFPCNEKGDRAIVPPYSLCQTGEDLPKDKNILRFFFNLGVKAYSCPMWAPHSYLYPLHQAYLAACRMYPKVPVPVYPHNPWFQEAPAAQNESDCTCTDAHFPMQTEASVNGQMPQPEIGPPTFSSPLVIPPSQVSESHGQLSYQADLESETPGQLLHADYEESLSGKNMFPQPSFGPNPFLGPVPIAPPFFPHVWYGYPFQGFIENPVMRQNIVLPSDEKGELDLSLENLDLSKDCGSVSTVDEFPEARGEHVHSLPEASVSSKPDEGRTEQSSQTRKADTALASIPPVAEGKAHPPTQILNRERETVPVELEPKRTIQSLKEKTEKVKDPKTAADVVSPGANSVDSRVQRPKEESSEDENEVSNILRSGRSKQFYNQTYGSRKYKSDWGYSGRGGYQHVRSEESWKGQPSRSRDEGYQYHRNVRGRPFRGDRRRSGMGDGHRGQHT
Outline: as §1

[9] = target: T5, OTUD5 (UniProt Q96G74)
T5 sequence (whole entry): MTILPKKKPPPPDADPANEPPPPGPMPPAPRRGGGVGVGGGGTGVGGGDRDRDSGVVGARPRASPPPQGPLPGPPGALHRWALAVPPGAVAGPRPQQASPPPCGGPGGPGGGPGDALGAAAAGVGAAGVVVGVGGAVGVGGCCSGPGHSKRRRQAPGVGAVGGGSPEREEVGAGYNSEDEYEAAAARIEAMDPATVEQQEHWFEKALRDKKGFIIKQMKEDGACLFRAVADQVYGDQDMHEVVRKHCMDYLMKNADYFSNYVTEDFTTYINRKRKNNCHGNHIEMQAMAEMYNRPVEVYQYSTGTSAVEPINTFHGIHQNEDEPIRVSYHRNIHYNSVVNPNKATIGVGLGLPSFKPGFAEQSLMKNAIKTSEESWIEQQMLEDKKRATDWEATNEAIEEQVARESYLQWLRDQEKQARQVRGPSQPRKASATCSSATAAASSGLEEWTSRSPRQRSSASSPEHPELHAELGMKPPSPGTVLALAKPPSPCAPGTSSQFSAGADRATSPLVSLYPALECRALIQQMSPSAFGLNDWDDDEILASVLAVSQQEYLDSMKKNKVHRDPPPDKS
Outline: as §1

Measured: log2 ratio of Biotin-Ahx-Ub-VS probe labelling

Chain of ATXN3 (P54252 whole entry): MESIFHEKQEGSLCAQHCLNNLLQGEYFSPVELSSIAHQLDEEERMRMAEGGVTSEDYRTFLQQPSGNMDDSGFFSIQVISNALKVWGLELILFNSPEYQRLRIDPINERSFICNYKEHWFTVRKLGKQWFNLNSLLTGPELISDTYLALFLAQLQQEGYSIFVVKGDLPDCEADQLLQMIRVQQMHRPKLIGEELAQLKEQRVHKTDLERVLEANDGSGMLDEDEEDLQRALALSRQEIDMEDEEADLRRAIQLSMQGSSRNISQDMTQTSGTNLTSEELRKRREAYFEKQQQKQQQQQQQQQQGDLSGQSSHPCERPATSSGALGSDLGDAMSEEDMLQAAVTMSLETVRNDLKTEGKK
Chain of EIF3H (O15372 whole entry): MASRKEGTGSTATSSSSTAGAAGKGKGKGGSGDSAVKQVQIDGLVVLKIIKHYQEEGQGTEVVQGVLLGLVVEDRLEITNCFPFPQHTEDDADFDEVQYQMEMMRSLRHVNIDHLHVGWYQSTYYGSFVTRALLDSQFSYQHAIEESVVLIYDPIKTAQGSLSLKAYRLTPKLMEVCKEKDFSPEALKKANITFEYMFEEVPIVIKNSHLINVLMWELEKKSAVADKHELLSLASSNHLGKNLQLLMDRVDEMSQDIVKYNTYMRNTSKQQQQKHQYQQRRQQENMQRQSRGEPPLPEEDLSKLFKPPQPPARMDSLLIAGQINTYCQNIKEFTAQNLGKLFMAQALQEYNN
Chain of OTUB1 (Q96FW1 whole entry): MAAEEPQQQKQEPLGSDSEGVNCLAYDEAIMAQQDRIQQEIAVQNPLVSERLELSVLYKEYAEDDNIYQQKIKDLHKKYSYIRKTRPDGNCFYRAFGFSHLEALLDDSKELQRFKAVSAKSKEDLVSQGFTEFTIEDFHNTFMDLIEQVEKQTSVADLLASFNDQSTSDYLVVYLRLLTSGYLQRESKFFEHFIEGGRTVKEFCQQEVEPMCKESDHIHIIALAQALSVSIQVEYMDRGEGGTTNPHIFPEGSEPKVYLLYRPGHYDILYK
Chain of EIF3F (O00303 whole entry): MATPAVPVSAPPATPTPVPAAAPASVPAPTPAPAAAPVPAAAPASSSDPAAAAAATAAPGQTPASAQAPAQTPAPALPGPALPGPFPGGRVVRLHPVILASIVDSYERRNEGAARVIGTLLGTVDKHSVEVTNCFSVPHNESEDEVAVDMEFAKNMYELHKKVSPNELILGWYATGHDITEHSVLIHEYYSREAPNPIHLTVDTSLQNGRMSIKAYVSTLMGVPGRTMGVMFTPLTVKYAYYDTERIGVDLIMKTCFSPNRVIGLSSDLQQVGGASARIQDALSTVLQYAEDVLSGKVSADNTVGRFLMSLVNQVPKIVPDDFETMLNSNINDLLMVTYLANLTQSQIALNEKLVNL

O=C(CCl)N1CCN(C(=O)N2CCCCC2)CC1
inactive: [4] -0.507 | [5] 0.266 | [6] -0.215 | [7] -0.524 | [8] -0.638
active: [1] -1.37 | [2] -1.81 | [3] -1.46 | [9] -1.13

O=C(CCl)NCC(=O)N1CCCC1
inactive: [1] 0.0112 | [2] -0.179 | [3] -0.409 | [4] -0.198 | [5] 0.0708 | [6] -0.573 | [7] -0.202 | [8] -0.278 | [9] -0.231

O=C(CCl)N1CCCCCC1c1ncon1 (configuration not stated)
inactive: [1] 0.0534 | [2] -0.268 | [3] -0.409 | [4] 0.0211 | [5] 0.132 | [6] 0.156 | [7] 0.099 | [8] -0.759 | [9] -0.654

Cc1ccc(CNC(=O)CCl)nc1C.Cl
active: [3] -1.57
inactive: [1] -0.419 | [2] -0.055 | [4] -0.526 | [5] 0.278 | [6] -0.225 | [7] -0.192 | [8] -0.29 | [9] -0.221

Cl.O=C(CCl)N1CCC(n2nc3ccccc3n2)CC1
active: [2] -1.1 | [3] -2.08
inactive: [1] -0.254 | [4] -0.315 | [5] -0.151 | [6] 0.315 | [7] -0.67 | [8] -0.134 | [9] -0.494

COCC1C=CCCN1C(=O)CCl (configuration not stated)
inactive: [1] 0.0362 | [2] -0.232 | [3] -0.527 | [4] -0.011 | [5] 0.276 | [6] 0.371 | [7] 0.0515 | [8] -0.452 | [9] -0.298

O=C(CCl)NCc1ccc(Cl)cc1
active: [3] -2.74
inactive: [1] 0.0638 | [2] -0.168 | [4] 0.0714 | [5] -0.105 | [6] -0.347 | [7] 0.0283 | [8] 0.0745 | [9] -0.00631

O=C(CCl)NCCC1=CCCCC1
inactive: [1] 0.121 | [2] -0.135 | [3] -0.56 | [4] -0.0695 | [5] 0.0525 | [6] -0.125 | [7] 0.147 | [8] -0.135 | [9] -0.0425
